# ± gives the standard deviation.
# Tested on: RAW-Dual (murine macrophage reporter line)
# Test: IRF reporter (Lucia luciferase) activity fold change vs agonist alone; higher = enhanced IRF activity
# Settings: modulator concentration 10 µM; agonist: MPLA […]
# Procedure, shortened: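 Overnight stimulation with a PRR agonist followed pre-incubation for 1 hour at 37 °C with compound at 10 μM final. This was done in RAW-Dual murine macrophage reporter cells seeded at 50 000 per well in 384-well plates. NF-κB (SEAP, QUANTI-Blue absorbance at 620 nm) and IRF (Lucia luciferase, QUANTI-Luc luminescence) were read from the supernatant. Each reporter's fold change relative to the mean agonist-only control on the same plate was averaged over replicate plates.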
row,Compound,IRF reporter
1,c1ccc(CNc2nc(N3CCOCC3)nc(N3CCOCC3)n2)cc1,1.24 ± 0.21
2,Cc1nnc(NC(=O)c2cccc([N+](=O)[O-])c2)s1,1.09 ± 0.15
3,COc1ccc(N(CC(=O)N2CCc3ccccc3C2)S(C)(=O)=O)c(OC)c1,1.13 ± 0.089
4,O=C(Nc1cccnc1)c1ccc(OC2CCOCC2)nc1,1.3 ± 0.14
5,CC[C@H](C)C(=O)O[C@H]1C[C@@H](C)C=C2C=C[C@H](C)[C@H](CC[C@@H]3C[C@@H](O)CC(=O)O3)[C@H]21,0.776 ± 0.17
6,Cc1c(C)n2c3c(=O)n(CC=Cc4ccccc4)c(=O)n(C)c3nc2n1CCOCCO,1.09 ± 0.085
7,O=C(Nc1ncc(S(=O)(=O)c2ccc([N+](=O)[O-])cc2)s1)c1cccs1,1.18 ± 0.21
8,CN1c2ccccc2-c2ccccc2C12C=Cc1cc([N+](=O)[O-])ccc1O2 (stereo unspecified),1.1 ± 0.12
9,CCn1cc(C(=O)O)c(=O)c2cc(F)c(N3CCN(C)CC3)cc21.CS(=O)(=O)O.O.O,1.07 ± 0.16
10,Cc1cc(OCC(O)Cn2cnc3ccccc32)ccc1Cl (stereo unspecified),0.685 ± 0.12
11,CCN(CC)C(=O)N1CCN(C)CC1 [Prestw-284],1.28 ± 0.14
12,Cc1cnc2c(c1SCC(=O)N1CCc3ccccc31)c(=O)n(C)c(=O)n2C,1.14 ± 0.25
13,Cc1c(C)c2c(c(C)c1O)CCC(C)(CCCC(C)CCCC(C)CCCC(C)C)O2 (stereo unspecified),0.994 ± 0.1
14,COc1cc2nc(N(C)CCCNC(=O)C3CCCO3)nc(N)c2cc1OC (stereo unspecified) [Prestw-322],0.866 ± 0.11
15,Cc1cc(C)nc(Nc2ncc(O)n2-c2ccc(F)cc2)n1,1.16 ± 0.27
16,Cc1cc(OCC(=O)NN=Cc2ccc(O)c([N+](=O)[O-])c2)ccc1Cl,1.13 ± 0.13

# Reference: the supplement of paper PMC10646978
